Experimental data published in PubChem BioAssay AID463188 (University of Pittsburgh Molecular Library Screening Center, 2010).
Out of some 1,300 compounds screened, about 360 (28%) were called active.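 How the source made its calls: active means average inhibition of at least 50%, with Z-scores no higher than 3 in both the phospho-tyrosine peptide and fluorescence counterscreens; inactive means the rest.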 Many of the other results were omitted from the sample, so actives are more common in it than they were.

Assays:
[1] = Nef-activated Hck kinase blockers, duplicate retest – biochemical, Z-Lyte FRET, 384-well, p-Tyr peptide counterscreen, confirmation (AID 463188); settings: Recombinant Hck-YEEI:Nef, Z-Lyte FRET kinase assay; measured here: p-Tyr peptide counterscreen; at 10 µM
[2] = biological target: Tyrosine-protein kinase HCK (Homo sapiens) (UniProt P08631); experiment: as above; settings: Recombinant Hck-YEEI:Nef, Z-Lyte FRET kinase assay; at 10 µM; stronger effect = higher value
Tyrosine-protein kinase HCK (Homo sapiens), sequence (P08631 whole entry, looked up): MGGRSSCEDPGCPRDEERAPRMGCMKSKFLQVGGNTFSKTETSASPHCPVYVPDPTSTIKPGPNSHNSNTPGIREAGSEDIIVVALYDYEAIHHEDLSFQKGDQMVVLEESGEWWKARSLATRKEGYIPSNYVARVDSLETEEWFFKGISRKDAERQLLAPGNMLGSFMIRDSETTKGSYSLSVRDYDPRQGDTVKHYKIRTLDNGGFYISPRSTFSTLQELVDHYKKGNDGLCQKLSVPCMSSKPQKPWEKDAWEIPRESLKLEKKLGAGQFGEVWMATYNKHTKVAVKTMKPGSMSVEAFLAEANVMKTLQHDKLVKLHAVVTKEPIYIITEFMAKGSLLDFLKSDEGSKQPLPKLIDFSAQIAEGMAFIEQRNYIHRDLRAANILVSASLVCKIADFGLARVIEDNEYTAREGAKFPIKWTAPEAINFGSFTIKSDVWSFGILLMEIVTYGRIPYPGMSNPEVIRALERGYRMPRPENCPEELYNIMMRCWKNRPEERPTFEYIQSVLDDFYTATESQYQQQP

Compound	z-score [1]	inhibition [2]
COc1cc(Cn2c(N)c(C(=O)NCc3ccco3)c3nc4ccccc4nc32)cc(OC)c1OC	25.8	46.4% (inactive)
O=C1NC(=O)N(Cc2ccco2)C(=O)/C1=C\c1ccc(-c2ccc(F)cc2)o1	0.915	68.2% (active)
